A short description of assay [1]: qHTS assay to test for compound auto fluorescence at 535 nm (green) in HEK293 cells (AID 720680). Background: qHTS replaces the single test concentration by a dilution series.
Assay [2] is described as follows: qHTS assay to test for compound auto fluorescence at 460 nm (blue) in HEK293 cell free culture (AID 720681). In outline: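 Compounds were added to cell-free DMEM with 10% FBS and fluorescence read directly. The blue channel used 405 nm excitation and 460 nm emission, with triamterene as the reference fluorophore.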
Assay [3] in a line: qHTS assay to test for compound auto fluorescence at 535 nm (green) in HEK293 cell free culture (AID 720682). In outline: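 Fluorescein serves as the green reference fluorophore; each compound's intrinsic emission at 535 nm (excitation 485 nm) is reported as an equivalent amount of that dye, measured in serum-containing DMEM without cells.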
Assay [4] is described as follows: qHTS assay to test for compound auto fluorescence at 590 nm (red) in HEK293 cell free culture (AID 720683). In short, it runs like this:
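Cell-free wells of DMEM with 10% FBS received compound, and intrinsic fluorescence was read at excitation/emission 540/590 nm. Values expressed as equivalence to Rose Bengal sodium.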

A short description of assay [5]: qHTS assay to test for compound auto fluorescence at 590 nm (red) in HepG2 cell free culture (AID 720684). In outline:
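Auto fluorescence equivalency versus Rose Bengal sodium, red channel Ex/Em 540/590 nm; compounds in cell-free MEM/10% FBS; DMSO vehicle control.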

The nature of assay [6]: qHTS assay to test for compound auto fluorescence at 460 nm (blue) in HepG2 cell free culture (AID 720685). In outline:
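Cell-free plates of MEM plus 10% FBS received 23 nL compound or DMSO vehicle; blue-channel (405/460 nm) intensity scored against triamterene as reference fluorophore.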

Assay [7] in a line: qHTS assay to test for compound auto fluorescence at 535 nm (green) in HepG2 cell free culture (AID 720686).
Assay [8] is described as follows: qHTS assay to test for compound auto fluorescence at 460 nm (blue) in HepG2 cells (AID 720687). In short, it runs like this: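 HepG2 cells in MEM with 10% FBS, attached overnight at 37 C, were exposed to compound or DMSO for 1 hr at 37 C, 5% CO2. Blue fluorescence was read at 405/460 nm, with triamterene as reference fluorophore.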
The target in assay [9] is Glucocorticoid receptor (Homo sapiens) (UniProt P04150). Description: qHTS assay to identify small molecule agonists of the glucocorticoid receptor (GR) signaling pathway (AID 720691; active means well fitted activation curve with a large enough effect in the signal ratio in the repeat runs, not every such curve was filed as active; inconclusive means weak or mixed curves, or effect the other way; inactive means no such curve, though single readings can be large or run the other way; the % refers to the signal ratio; further: potency means the concentration at half of the fitted maximal effect). In outline:
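HeLa GR-bla reporter line; cells pre-incubated 4 h, compound in DMSO 18 h at 37 C; LiveBLAzer B/G FRET substrate 2 h RT; fluorescence intensity read-out.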

Assay [10] has the same target. Description: qHTS assay to identify small molecule antagonists of the glucocorticoid receptor (GR) signaling pathway (AID 720692; active means well fitted inhibition curve with a large enough effect in the signal ratio in the repeat runs, not every such curve was filed as active; inconclusive means weak or mixed curves, or effect the other way; inactive means no such curve, though single readings can be large or run the other way; the % refers to the signal ratio; further: potency means the concentration at half of the fitted maximal effect). In short, it runs like this:
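Read-out: beta-lactamase FRET substrate fluorescence, 2 h at room temperature, in HeLa cells stably carrying a GRE-driven bla reporter. Compounds were co-incubated with 5 nM dexamethasone agonist (final) for 18 h at 37 C.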

Where “and” joins values, the source holds several entries; their conditions need not be identical. Equal values may be shown once. Calls of active or inactive are those of the source. Unless noted, the call rests on the fitted dose curve; in most records, active means well fitted curve in the direction sought with a large enough effect in the repeat runs; inconclusive means weak or mixed curves; inactive means flat fitted curve, though single readings scatter.

This note sets out measurements from PubChem BioAssay (Tox21).

Chain of Glucocorticoid receptor (Homo sapiens) (P04150 whole entry, looked up): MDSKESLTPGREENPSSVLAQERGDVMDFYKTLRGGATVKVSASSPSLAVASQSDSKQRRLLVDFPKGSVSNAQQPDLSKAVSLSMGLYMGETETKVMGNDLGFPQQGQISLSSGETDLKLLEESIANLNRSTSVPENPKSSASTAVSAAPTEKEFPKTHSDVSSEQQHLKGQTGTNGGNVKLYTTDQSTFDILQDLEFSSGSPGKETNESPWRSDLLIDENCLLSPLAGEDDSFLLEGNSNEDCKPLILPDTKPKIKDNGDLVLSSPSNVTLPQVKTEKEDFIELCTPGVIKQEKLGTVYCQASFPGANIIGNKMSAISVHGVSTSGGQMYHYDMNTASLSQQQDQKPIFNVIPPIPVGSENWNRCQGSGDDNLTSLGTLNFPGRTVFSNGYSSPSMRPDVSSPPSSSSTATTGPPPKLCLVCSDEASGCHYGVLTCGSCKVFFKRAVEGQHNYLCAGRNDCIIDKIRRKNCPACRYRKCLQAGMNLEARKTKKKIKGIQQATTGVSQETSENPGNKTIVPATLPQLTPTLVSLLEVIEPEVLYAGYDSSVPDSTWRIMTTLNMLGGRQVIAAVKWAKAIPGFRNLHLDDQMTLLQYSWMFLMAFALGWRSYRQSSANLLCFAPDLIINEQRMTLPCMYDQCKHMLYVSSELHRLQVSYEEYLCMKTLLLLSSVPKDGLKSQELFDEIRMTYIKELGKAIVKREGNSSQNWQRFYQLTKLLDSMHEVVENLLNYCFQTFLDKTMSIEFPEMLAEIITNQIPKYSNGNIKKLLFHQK

`Cc1ccc(/C(=C\CN2CCCC2)c2ccccn2)cc1`: the Potency entry in assay [1], in [2], in assay [3], in assay [4], in [5] and in assay [6] was “inactive” in each case. The Potency result in [7] and in [8] was “inactive” in each case.

In the case of `OC[C@@H](O)[C@@H](O[C@@H]1O[C@H](CO)[C@H](O)[C@H](O)[C@H]1O)[C@H](O)[C@@H](O)CO`, the Potency entry in [1], in assay [2], in assay [3], in assay [4], in assay [5] and in [6] was “inactive” throughout. In addition, the Potency entry in [7] and in assay [8] was “inactive” each time.

`CC(=O)Oc1ccc(C(c2ccc(OC(C)=O)cc2)c2ccccn2)cc1`: the Potency result in [1], in assay [2], in assay [3], in [4], in assay [5] and in assay [6] was “inactive” each time. Moreover, the Potency entry in assay [7] and in [8] was “inactive” throughout.

In the case of `CC/C(=C(/CC)c1ccc(O)cc1)c1ccc(O)cc1`, the Potency result in assay [1], in assay [2], in assay [3], in [4], in assay [5] and in assay [6] was “inactive” each time. Also, the Potency entry in assay [7] and in [8] was “inactive” throughout.

As for `CC(=O)Oc1c(C)c(C)c2c(c1C)CC[C@@](C)(CCC[C@H](C)CCC[C@H](C)CCCC(C)C)O2`, the Potency entry in assay [1], in [2], in assay [3], in assay [4], in assay [5] and in assay [6] was “inactive” each time. In addition, the Potency entry in assay [7] and in assay [8] was “inactive” each time.

For the compound `O=C(O)COCCN1CCN(C(c2ccccc2)c2ccc(Cl)cc2)CC1` (stereo not drawn), the Potency entry in assay [1], in [2], in assay [3], in [4], in assay [5] and in assay [6] was “inactive” throughout. Besides, the Potency result in assay [7] and in assay [8] was “inactive” each time.

For the compound `CC(=O)[C@@]1(O)CC[C@H]2[C@@H]3C[C@H](C)C4=CC(=O)C=C[C@]4(C)[C@@]3(F)[C@@H](O)C[C@@]21C`, the Potency result in assay [1], in assay [2], in assay [3], in assay [4], in [5] and in assay [6] was “inactive” each time. Besides, the Potency result in assay [7] and in assay [8] was “inactive” each time. The Potency in assay [9] was 12.9 nM [inconclusive] (active) and 3.5 nM (active).

For the compound `Nc1ccc2c(c1)C(=O)c1ccccc1C2=O`, the Potency entry in assay [1], in assay [2], in [3], in assay [4], in assay [5] and in [6] was “inactive” in each case. Besides, the Potency result in assay [7], in [8] and in assay [9] was “inactive” in each case.

As for `CCc1cccc2c3c([nH]c12)C(CC)(CC(=O)O)OCC3` (stereo not drawn), the Potency result in assay [1], in assay [2], in [3], in assay [4], in [5] and in assay [6] was “inactive” each time. Besides, the Potency result in [7] and in [8] was “inactive” each time.

As for `Nc1cc([N+](=O)[O-])ccc1C(=O)O`, the Potency result in assay [1], in [2], in assay [3], in assay [4], in assay [5] and in [6] was “inactive” in each case. The Potency entry in [7] and in assay [8] was “inactive” throughout.

As for `CCC(Cc1c(I)cc(I)c(N)c1I)C(=O)O` (stereo not drawn), the Potency result in [1], in [2], in assay [3], in [4], in assay [5] and in [6] was “inactive” in each case. For the same compound, the Potency result in assay [7], in [8] and in assay [9] was “inactive” throughout.

Consider `CCCN1C=CN(C)C1`, for which the Potency result in assay [1], in [2], in assay [3], in [4], in [5] and in assay [6] was “inactive” each time. The Potency entry in [7] and in assay [8] was “inactive” in each case.

`Cc1ccc(C)c(O)c1`: the Potency entry in assay [1], in assay [2], in assay [3], in assay [4], in assay [5] and in [6] was “inactive” each time. Besides, the Potency result in assay [7], in assay [8], in assay [9] and in assay [10] was “inactive” throughout.

Turning to `C=C[Si](OCCOC)(OCCOC)OCCOC`, the Potency entry in assay [1], in [2], in assay [3], in assay [4], in [5] and in [6] was “inactive” throughout. Further, the Potency result in [7], in assay [8], in assay [9] and in [10] was “inactive” in each case.

As for `CCCCCCCCCCC(CO)CCCCCCCC` (stereo not drawn), the Potency entry in assay [1], in assay [2], in assay [3], in assay [4], in assay [5] and in assay [6] was “inactive” each time. For the same compound, the Potency entry in assay [7], in assay [8], in assay [9] and in assay [10] was “inactive” in each case.

Regarding `CC1(C)OC(=O)NC1=O`, the Potency result in assay [1], in assay [2], in assay [3], in assay [4], in [5] and in assay [6] was “inactive” throughout. Besides, the Potency entry in assay [7], in [8], in assay [9] and in assay [10] was “inactive” in each case.

For `CC(=O)Nc1ccc2c(c1)Cc1cc(NC(C)=O)ccc1-2`, the Potency entry in assay [1], in assay [2], in [3], in assay [4], in [5] and in assay [6] was “inactive” throughout. The Potency entry in assay [7], in assay [8], in assay [9] and in assay [10] was “inactive” each time.

For the compound `COC(=O)CC(=O)OC`, the Potency result in [1], in assay [2], in assay [3], in assay [4], in assay [5] and in assay [6] was “inactive” each time. In addition, the Potency result in assay [7], in assay [8], in assay [9] and in assay [10] was “inactive” throughout.

As to `c1ccc2ncccc2c1`, the Potency entry in assay [1], in assay [2], in assay [3], in assay [4], in [5] and in assay [6] was “inactive” in each case. Besides, the Potency result in assay [7], in assay [8], in [9] and in assay [10] was “inactive” each time.

As for `Cc1ccc(S(=O)(=O)O)cc1C`, the Potency entry in assay [1], in assay [2], in assay [3], in assay [4], in assay [5] and in assay [6] was “inactive” in each case. Moreover, the Potency entry in assay [7], in assay [8], in [9] and in assay [10] was “inactive” in each case.

For the compound `Nc1ccc(N)c(Cl)c1`, the Potency entry in [1], in [2], in [3], in assay [4], in assay [5] and in [6] was “inactive” in each case. Further, the Potency entry in [7], in assay [8], in assay [9] and in assay [10] was “inactive” throughout.

Turning to `CCC/C=C/C=O`, the Potency entry in assay [1], in assay [2], in assay [3], in assay [4], in assay [5] and in [6] was “inactive” each time. For the same compound, the Potency result in assay [7], in [8], in assay [9] and in [10] was “inactive” each time.

Regarding `C[C@]12CC[C@@H]3c4ccc(O)cc4CC[C@H]3[C@@H]1CC[C@@H]2O`, the Potency entry in assay [1], in [2], in assay [3], in [4], in [5] and in assay [6] was “inactive” throughout. The Potency entry in [7] and in [8] was “inactive” throughout. The Potency in assay [10] is 4.25 µM (active) and 2.18 µM (active).

As to `CCCOCCO`, the Potency result in [1], in assay [2], in [3], in assay [4], in [5] and in assay [6] was “inactive” in each case. Further, the Potency entry in assay [7], in assay [8], in assay [9] and in assay [10] was “inactive” in each case.

Take `C=CC(=O)OCCCC`: the Potency entry in assay [1], in assay [2], in assay [3], in assay [4], in [5] and in assay [6] was “inactive” in each case. Moreover, the Potency result in [7], in assay [8], in assay [9] and in assay [10] was “inactive” in each case.
